Results reported in PubChem BioAssay (NCATS).
“And” between values parts separate entries of the source, which are not always exact repeats. Identical values can stand only once. Inconclusive results are not listed. Unmarked numbers belong to inactive results. The source made the active and inactive calls. Calls come from the whole dose curve; as a rule, active = well fitted curve in the direction sought with a large enough effect; inconclusive = small, poorly fitted or top-dose-only effect, or another doubt; inactive = no such curve, though single readings can be large; an effect the other way counts as inactive or inconclusive.

Assay: qHTS of pediatric cancer cell lines to identify multiple opportunities for drug repurposing: Confirmatory screen for TC32 cells (AID 1347118);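 note: cells exposed to compound for 48 h before the read; nearly all actives have a fitted effect of over 65% in size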; for activity change, negative = cytotoxicity: % is set by controls: 0 for no effect and ±100 for the full control effect
Conditions: TC32 Ewing sarcoma cells viability qHTS; series mostly up to 45.9 µM; activity change, negative = cytotoxicity: at the top concentration
Summary of the method: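 qHTS, TC32, 48 h drug treatment, CellTiter-Glo luminescence as a proxy for metabolically active cells; primary top concentration 46 µM (MIPE 11-pt, NPC 8-pt); confirmatory 11-pt.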
Potency is the fitted concentration of half-maximal effect.

Row | Compound | Potency | activity change, negative = cytotoxicity [%]
1 | CCc1nc(N)nc(N)c1-c1ccc(Cl)cc1 | 2.93 µM (active) | –
2 | CCN(CC)C(=S)SSC(=S)N(CC)CC | 0.293 µM (active) | –
3 | O=C1c2c(O)cc(O)cc2OC(c2ccc(O)c(O)c2)C1O (centres undefined) | – | -18.8
4 | CCN(CC)CCOc1ccc(Nc2ncc3cc(-c4c(Cl)cccc4Cl)c(=O)n(C)c3n2)cc1 | 2.61 µM (active) | –
5 | Cc1cc(C2CCCCC2)n(O)c(=O)c1 | 4.65 µM (active) | –
6 | CC[C@]1(O)C[C@H]2CN(CCc3c([nH]c4ccccc34)[C@@](C(=O)OC)(c3cc4c(cc3OC)N(C=O)[C@H]3[C@@](O)(C(=O)OC)[C@H](OC(C)=O)[C@]5(CC)C=CCN6CC[C@]43[C@@H]65)C2)C1 | 26.1 nM (active) and 117 nM (active) | –
7 | CCN(CCO)CCCC(C)Nc1ccnc2cc(Cl)ccc12 (centres undefined) | – | -8.38
8 | O=C(CCc1ccc(O)cc1)c1c(O)cc(O)cc1O | – | -11.1
9 | Nc1nc(OCc2ccccc2)c2[nH]cnc2n1 | – | -24.4
10 | CCOc1cc(CC(=O)N[C@@H](CC(C)C)c2ccccc2N2CCCCC2)ccc1C(=O)O | – | 5.08
11 | Cc1c(C(=O)NN2CCCCC2)nn(-c2ccc(Cl)cc2Cl)c1-c1ccc(Cl)cc1 | 23.3 µM (active) | –
12 | CC(C)C[C@H](NC(=O)[C@H](Cc1ccccc1)NC(=O)c1cnccn1)B(O)O | 0.0414 µM (active) | –
13 | Nc1nc(Cl)nc2c1ncn2[C@H]1C[C@H](O)[C@@H](CO)O1 | 0.737 µM (active) | –
14 | CC(S)C(=O)NCC(=O)O (centres undefined) | – | -13.9
15 | COc1cc(C(C)=O)ccc1OCCCN1CCC(c2noc3cc(F)ccc23)CC1 | 20.8 µM (active) | –

Assay: qHTS of pediatric cancer cell lines to identify multiple opportunities for drug repurposing: Confirmatory screen for MG 63 (6-TG R) cells (AID 1347119); note: nearly all actives have a fitted effect of over 55% in size;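 for activity change, negative = cytotoxicity: plate controls were DMSO neutral control for no effect and bortezomib for full effect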
Conditions: MG-63 (6-TG resistant) osteosarcoma viability; series mostly up to 45.9 µM; activity change, negative = cytotoxicity: at the top concentration
Summary of the method: (§1)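 Viability after 48 h compound treatment at 37C, 500-1,000 cells/well, read as ATP luminescence with CellTiter-Glo. Primary screens used 11-point (MIPE, 0.78 nM-46 µM) or 8-point (NPC, 0.59 nM-46 µM) final concentrations; follow-up screens used 11-point dilutions.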

Row | Compound | activity change, negative = cytotoxicity [%] | Potency
16 | Cc1ccc(Nc2nccc(N(C)c3ccc4c(C)n(C)nc4c3)n2)cc1S(N)(=O)=O | -19.5 | –
17 | CN(C)c1ccc2nc3ccc(=[N+](C)C)cc-3sc2c1 | – | 928 nM (active)
18 | CS(=O)(=O)OCCCCOS(C)(=O)=O | 10.4 | –
19 | Cc1ccc(NC(=O)c2ccc(CN3CCN(C)CC3)cc2)cc1Nc1nccc(-c2cccnc2)n1 | 17.7 | –
20 | Nc1ccn([C@@H]2O[C@H](CO)[C@@H](O)C2O)c(=O)n1 (some centres undefined) | -8.4 | –
21 | CC1(C)C(=O)N(CCN2CCC(C(=O)c3ccc(F)cc3)CC2)c2ccccc21 | -20.9 | –
22 | O=C(NCC1CCCCN1)c1cc(OCC(F)(F)F)ccc1OCC(F)(F)F (centres undefined) | -3.94 | –
23 | C=C(c1ccc(C(=O)O)cc1)c1cc2c(cc1C)C(C)(C)CCC2(C)C | 7.84 | –
24 | CC(=O)O[C@H]1C(=O)[C@@]2(C)C([C@H](OC(=O)c3ccccc3)[C@]3(O)C[C@H](OC(=O)[C@H](O)[C@@H](NC(=O)c4ccccc4)c4ccccc4)C(C)=C1C3(C)C)[C@]1(OC(C)=O)CO[C@@H]1C[C@@H]2O (some centres undefined) | – | 13.1 nM (active)
25 | CCCCc1ccc2nc(NC(=O)OC)[nH]c2c1 | – | 185 nM (active)
26 | Oc1ccc(-c2nc(-c3ccc(F)cc3)c(-c3ccncc3)[nH]2)cc1 | – | 14700 nM (active)
27 | CCCOc1ccc2nc(NC(=O)OC)[nH]c2c1 | – | 1170 nM (active)
28 | C[C@]12CCC(=O)C=C1CC[C@@H]1[C@H]2[C@@H](O)C[C@@]2(C)[C@H]1CC[C@]2(O)C(=O)CO | 15.1 | –
29 | CCc1nc(N)nc(N)c1-c1ccc(Cl)cc1 | -6.93 | –
30 | Nc1ncn([C@H]2C[C@H](O)[C@@H](CO)O2)c(=O)n1 | 11.4 | –
31 | CCN(CC)C(=S)SSC(=S)N(CC)CC | -25.9 | –
32 | c1cnc2cc3c(cc2n1)C1CNCC3C1 | -16.9 | –
33 | O=C1c2c(O)cc(O)cc2OC(c2ccc(O)c(O)c2)C1O (centres undefined) | -8.95 | –
34 | CCN(CC)CCOc1ccc(Nc2ncc3cc(-c4c(Cl)cccc4Cl)c(=O)n(C)c3n2)cc1 | – | 261 nM (active)
35 | Cc1cc(C2CCCCC2)n(O)c(=O)c1 | – | 20800 nM (active)
36 | CC[C@]1(O)C[C@H]2CN(CCc3c([nH]c4ccccc34)[C@@](C(=O)OC)(c3cc4c(cc3OC)N(C=O)[C@H]3[C@@](O)(C(=O)OC)[C@H](OC(C)=O)[C@]5(CC)C=CCN6CC[C@]43[C@@H]65)C2)C1 | – | 46.5 nM (active) and 329 nM (active)
37 | CCN(CCO)CCCC(C)Nc1ccnc2cc(Cl)ccc12 (centres undefined) | -1.81 | –
38 | O=C(CCc1ccc(O)cc1)c1c(O)cc(O)cc1O | 9.47 | –
39 | CC(C)C[C@H](NC(=O)[C@H](Cc1ccccc1)NC(=O)c1cnccn1)B(O)O | – | 20.8 nM (active)
40 | Nc1nc(Cl)nc2c1ncn2[C@H]1C[C@H](O)[C@@H](CO)O1 | – | 16500 nM (active)
41 | CC(S)C(=O)NCC(=O)O (centres undefined) | -13.4 | –
42 | COc1cc(C(C)=O)ccc1OCCCN1CCC(c2noc3cc(F)ccc23)CC1 | -26.7 | –

Assay: qHTS of pediatric cancer cell lines to identify multiple opportunities for drug repurposing: Confirmatory screen for control Hh wild type fibroblast cells (AID 1347121); note: nearly all actives have a fitted effect of over 70% in size;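 for activity, negative = cytotoxic: plate controls were DMSO for no effect and bortezomib for full effect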
Conditions: viability qHTS; series mostly up to 45.9 µM; activity, negative = cytotoxic: at the top concentration
Summary of the method: as §1

Row | Compound | Potency | activity, negative = cytotoxic [%]
43 | CN(C)c1ccc2nc3ccc(=[N+](C)C)cc-3sc2c1 | 18500 nM (active) | –
44 | CS(=O)(=O)OCCCCOS(C)(=O)=O | – | 12.7
45 | Cc1ccc(NC(=O)c2ccc(CN3CCN(C)CC3)cc2)cc1Nc1nccc(-c2cccnc2)n1 | – | 5.53
46 | Nc1ccn([C@@H]2O[C@H](CO)[C@@H](O)C2O)c(=O)n1 (some centres undefined) | – | -2.4
47 | CC1(C)C(=O)N(CCN2CCC(C(=O)c3ccc(F)cc3)CC2)c2ccccc21 | – | 1.79
48 | CN(C)c1ccc(O)c2c1C[C@H]1C[C@H]3[C@H](N(C)C)C(=O)C(C(N)=O)=C(O)[C@@]3(O)C(=O)C1=C2O | – | 16.1
49 | O=C(NCC1CCCCN1)c1cc(OCC(F)(F)F)ccc1OCC(F)(F)F (centres undefined) | – | 6.74
50 | Clc1ccc(C(Cn2ccnc2)OCc2ccsc2Cl)c(Cl)c1 (centres undefined) | – | -3.37
51 | C=C(c1ccc(C(=O)O)cc1)c1cc2c(cc1C)C(C)(C)CCC2(C)C | – | 17.8
52 | Oc1ccc(-c2nc(-c3ccc(F)cc3)c(-c3ccncc3)[nH]2)cc1 | – | 7.95
53 | CCCOc1ccc2nc(NC(=O)OC)[nH]c2c1 | – | -8.02
54 | Cc1nc(Nc2ncc(C(=O)Nc3c(C)cccc3Cl)s2)cc(N2CCN(CCO)CC2)n1 | – | 14.4
55 | C[C@]12CCC(=O)C=C1CC[C@@H]1[C@H]2[C@@H](O)C[C@@]2(C)[C@H]1CC[C@]2(O)C(=O)CO | – | -2.96
56 | Nc1ncn([C@H]2C[C@H](O)[C@@H](CO)O2)c(=O)n1 | – | 7.42
57 | CCN(CC)C(=S)SSC(=S)N(CC)CC | – | -9.77
58 | c1cnc2cc3c(cc2n1)C1CNCC3C1 | – | 7.96
59 | O=C1c2c(O)cc(O)cc2OC(c2ccc(O)c(O)c2)C1O (centres undefined) | – | 9.08
60 | CC[C@]1(O)C[C@H]2CN(CCc3c([nH]c4ccccc34)[C@@](C(=O)OC)(c3cc4c(cc3OC)N(C=O)[C@H]3[C@@](O)(C(=O)OC)[C@H](OC(C)=O)[C@]5(CC)C=CCN6CC[C@]43[C@@H]65)C2)C1 | inactive | –
61 | CCN(CCO)CCCC(C)Nc1ccnc2cc(Cl)ccc12 (centres undefined) | – | 2.12
62 | O=C(CCc1ccc(O)cc1)c1c(O)cc(O)cc1O | – | 10.8
63 | Nc1nc(OCc2ccccc2)c2[nH]cnc2n1 | – | -12.1
64 | CCOc1cc(CC(=O)N[C@@H](CC(C)C)c2ccccc2N2CCCCC2)ccc1C(=O)O | – | 10.2
65 | Cc1c(C(=O)NN2CCCCC2)nn(-c2ccc(Cl)cc2Cl)c1-c1ccc(Cl)cc1 | – | -8.66
66 | CC(C)C[C@H](NC(=O)[C@H](Cc1ccccc1)NC(=O)c1cnccn1)B(O)O | 827 nM (active) | –
67 | Nc1nc(Cl)nc2c1ncn2[C@H]1C[C@H](O)[C@@H](CO)O1 | – | 4.06
68 | CC(S)C(=O)NCC(=O)O (centres undefined) | – | -5.9
69 | COc1cc(C(C)=O)ccc1OCCCN1CCC(c2noc3cc(F)ccc23)CC1 | – | 2.06
